# Results filed as inconclusive are left out. Where a call stands in place of a potency, no number is given. Calls of active or inactive are those of the source. The call rests on the fitted dose curve; in most records, active means well fitted activation curve with a large enough effect in the repeat runs; inconclusive means weak or mixed curves; inactive means flat fitted curve, though single readings scatter.
# Assay: qHTS assay for small molecule agonists of the antioxidant response element (ARE) signaling pathway measured by Nrf2-dependant transcriptional activity (AID 720636)
# Settings: ARE-luc HepG2, Nrf2 luciferase reporter, 16 h; series mostly up to 92.4 µM
# Source text: National Center for Advancing Translational Sciences [NCATS] NIH Chemical Genomics Center [NCGC] U.S. Environmental Protection Agency [EPA] National Institutes of Environmental Health Sciences [NIEHS] National Toxicology Program [NTP] Assay Overview: The antioxidant response element (ARE) signaling pathway plays an important role in the cellular anti-oxidant defense. Exposure to stressors which are exogenous like ionizing radiations, chemicals, U-V light, and endogenous like cell signaling, metabolic processes or inflammation, reactive oxygen species (ROS), can induce oxidative stress in the cells. Oxidative stress has been implicated in the pathogenesis of a variety of diseases ranging from cancer to neurodegeneration. ARE-luc HepG2 cell line (Simmons et al., Current Chemical Genomics, 5:1-12, 2011) has been used for identifying the chemicals that induce oxidative stress. The cell line has an Nrf2-responsive luciferase reporter gene that has been engineered to measure Nrf2-dependant transcriptional activity.
# Assay Protocol Summary: For measuring ARE induction; 2,000 ARE-luc HepG2 cells in 5 uL of assay medium containing 1% dialyzed FBS per well were dispensed into white wall/solid bottom 1536-well plates using a Flying Reagent Dispenser (FRD) (Aurora Discovery). The assay plates were incubated for 6 hr at 37 C to allow cell attachment to the well bottom, followed by the transfer of 23 nL compound or DMSO vehicle by a pin tool (Kalypsys). The plates were incubated for 16 hr at 37 C and 5% CO2, followed by the addition of 5 uL of ONE-GloTM luciferase reagent (Promega) into each well using FRD. After 30 min room temperature incubation, plates were read on a ViewLux plate reader (PerkinElmer).
# Potency means the concentration at half of the fitted maximal effect.
row,SMILES,Potency
1,Clc1ccc(-c2cc(Cl)c(Cl)cc2Cl)cc1Cl,inactive
2,CCCCOCCOC(C)=O,inactive
3,CC/C(=C(\c1ccccc1)c1ccc(OCCN(C)C)cc1)c1ccc(O)cc1,inactive
4,CC(C)=CC1C(C(=O)OCc2coc(Cc3ccccc3)c2)C1(C)C (stereo not given),inactive
5,CCc1cc(C)cc(CC)c1-c1c(OC(=O)C(C)(C)C)n2n(c1=O)CCOCC2,inactive
6,CCOP(=O)(OCC)OC(Cl)C(Cl)(Cl)Cl (stereo not given),inactive
7,CC1=NNC(=O)N(/N=C/c2cccnc2)C1,inactive
8,CS(=O)(=O)c1cc(C(F)(F)F)ccc1C(=O)c1cnoc1C1CC1,inactive
9,C=CC(=O)NCO,inactive
10,COc1cc(Cl)c(OC)cc1Cl,inactive
11,Fc1ccc(Oc2ccnc3cc(Cl)cc(Cl)c23)cc1,34.4 µM (active)
12,CSc1nc(NC(C)C)nc(NC(C)C)n1,inactive
13,O=C1NCCN1Cc1ccc(Cl)nc1,inactive
14,CCOP(=O)(NC(C)C)Oc1ccc(S(C)=O)c(C)c1 (stereo not given),inactive
15,C/C(=N\C(N)=O)N(C)Cc1ccc(Cl)nc1,inactive
16,CC(C)(C)[C@@H](O)/C(=C\c1ccc(Cl)cc1Cl)n1cncn1,inactive
17,ClC1=C(Cl)[C@]2(Cl)[C@H]3[C@H]([C@@H]4C=C[C@H]3C4)[C@]1(Cl)C2(Cl)Cl,inactive
18,Oc1ccc(C(c2ccc(O)cc2)(C(F)(F)F)C(F)(F)F)cc1,inactive
19,c1ccc2c(c1)oc1ccccc12,inactive
20,CC(C)[C@H](C(=O)O[C@H](C#N)c1cccc(Oc2ccccc2)c1)c1ccc(Cl)cc1,inactive

row,SMILES,Potency
1,[Cl][Sn]([c]1ccccc1)([c]1ccccc1)[c]1ccccc1,0.486 µM (active)
2,CCOC(=O)COc1cc(-c2nn(C)c(OC(F)F)c2Cl)c(F)cc1Cl,inactive
3,CC(C)(C#N)N=NC(C)(C)C#N,inactive
4,CCOP(=S)(S)OCC,inactive
5,Nc1nc(N)nc(Cl)n1,inactive
6,Oc1ccc(C2(c3ccc(O)cc3)c3ccccc3-c3ccccc32)cc1,inactive
7,CCCSP(=O)(OCC)Oc1ccc(Br)cc1Cl (stereo not given),inactive
8,O=S(=O)(O)C(F)(F)C(F)(F)C(F)(F)C(F)(F)C(F)(F)C(F)(F)F,inactive
9,CCOP(=S)(OCC)Oc1nc(Cl)n(C(C)C)n1,inactive
10,COP(=S)(OC)Oc1c(Cl)cc(C)cc1Cl,inactive
11,O=P(O)(O)CN(CP(=O)(O)O)CP(=O)(O)O,inactive
12,CC(C)C(C(=O)OC(C#N)c1cccc(Oc2ccccc2)c1)c1ccc(Cl)cc1 (stereo not given),inactive
13,O=C(CCl)c1ccccc1,inactive
14,Clc1ccc(C(Cl)(Cl)Cl)cc1,inactive
15,O=[N+]([O-])c1cc(C(F)(F)F)c(Cl)c([N+](=O)[O-])c1Nc1ncc(C(F)(F)F)cc1Cl,inactive
16,CC(C)Oc1cc(-n2nc(C(C)(C)C)oc2=O)c(Cl)cc1Cl,inactive
17,CCC(C)(CC)c1cc(NC(=O)c2c(OC)cccc2OC)on1,inactive
18,O=S(=O)(c1ccc(Cl)cc1)c1cc(Cl)c(Cl)cc1Cl,inactive
19,Cc1ccn2nc(S(=O)(=O)Nc3c(F)cccc3F)nc2n1,inactive
20,CCOP(=O)(OCC)SCSP(=S)(OCC)OCC,inactive
